This note sets out measurements from PubChem BioAssay (NCATS).

The target in test [1] is ATP-dependent 6-phosphofructokinase (Trypanosoma brucei brucei) (UniProt O15648). Nature of the test: qHTS Assay to Find Inhibitors of T. brucei phosphofructokinase: hit validation (AID 492961).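 Note: luminescence reports ADP formed as PFK phosphorylates fructose-6-phosphate with ATP.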 The settings on record: T. brucei PFK, ADP-Glo luminescence; series mostly up to 51.4 µM. The procedure, abridged: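 In this biochemical qHTS validation, titrated compounds were tested against 1.25 nM PFK with 0.1 mM ATP and 0.5 mM F6P. Percent activity came from controls lacking or containing enzyme.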
In general terms: In qHTS, concentration-response curves come from the screen itself.

The subject of test [2] is CP185. As to the kind of experiment: qHTS profiling for inhibitors of Plasmodium falciparum proliferation (AID 504749). Note: nearly all actives have a fitted effect of over 60% in size. Note: potency is the fitted concentration of half-maximal effect. The settings on record: P. falciparum in erythrocytes, SYBR Green DNA, 72 h; series mostly up to 28.7 µM. The procedure, abridged:
(§1)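 SYBR Green fluorescence of parasite DNA, read after lysis and overnight dark incubation, measured growth over 72 h in erythrocyte culture at 0.3% parasitemia and 2.5% hematocrit. Data normalised to DMSO and 0.29 uM artemisinin, with plate-drift correction.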

Test [3] has as its system CP203. Described as above. The settings on record: P. falciparum in erythrocytes, SYBR Green DNA, 72 h; series mostly up to 28.7 µM. A digest of the protocol: as §1
Test [4] relates to CP211. The description is as above. The settings on record: P. falciparum in erythrocytes, SYBR Green DNA, 72 h; series mostly up to 28.7 µM. The procedure, abridged:
as §1

The subject of test [5] is CP237. Described as above. The settings on record: P. falciparum in erythrocytes, SYBR Green DNA, 72 h; series mostly up to 28.7 µM. A digest of the protocol:
as §1

Test [6] relates to CP250. The test is described as above. The settings on record: P. falciparum in erythrocytes, SYBR Green DNA, 72 h; series mostly up to 28.7 µM. The procedure, abridged:
as §1

In test [7] the test system is CP252. The description is as above. The settings on record: P. falciparum in erythrocytes, SYBR Green DNA, 72 h; series mostly up to 28.7 µM. The procedure, abridged:
as §1

The test system of test [8] is CP262. The test is described as above. The settings on record: P. falciparum in erythrocytes, SYBR Green DNA, 72 h; series mostly up to 28.7 µM. A digest of the protocol:
as §1

In test [9] the test system is CP268. Described as above. The settings on record: P. falciparum in erythrocytes, SYBR Green DNA, 72 h; series mostly up to 28.7 µM. A digest of the protocol:
as §1

Test [10] has as its system CP269. The description is as above. The settings on record: P. falciparum in erythrocytes, SYBR Green DNA, 72 h; series mostly up to 28.7 µM. The procedure, abridged:
as §1

The subject of test [11] is CP286. The description is as above. The settings on record: P. falciparum in erythrocytes, SYBR Green DNA, 72 h; series mostly up to 28.7 µM. The procedure, abridged:
as §1

For test [12], the system named is CP291. The description is as above. The settings on record: P. falciparum in erythrocytes, SYBR Green DNA, 72 h; series mostly up to 28.7 µM. A digest of the protocol:
as §1

The test system of test [13] is CP297. The description is as above. The settings on record: P. falciparum in erythrocytes, SYBR Green DNA, 72 h; series mostly up to 28.7 µM. The procedure, abridged: as §1
Test [14] concerns CP305. The test is described as above. The settings on record: P. falciparum in erythrocytes, SYBR Green DNA, 72 h; series mostly up to 28.7 µM. A digest of the protocol: as §1
Test [15] deals with CP315. The description is as above. The settings on record: P. falciparum in erythrocytes, SYBR Green DNA, 72 h; series mostly up to 28.7 µM. A digest of the protocol: as §1
Test [16] has as its system CP329. Described as above. The settings on record: P. falciparum in erythrocytes, SYBR Green DNA, 72 h; series mostly up to 28.7 µM. A digest of the protocol:
as §1

In test [17] the test system is PC15. The test is described as above. The settings on record: P. falciparum in erythrocytes, SYBR Green DNA, 72 h; series mostly up to 28.7 µM. A digest of the protocol:
as §1

Test [18] concerns TAB113. The description is as above. The settings on record: P. falciparum in erythrocytes, SYBR Green DNA, 72 h; series mostly up to 28.7 µM. The procedure, abridged:
as §1

Test [19] deals with Dd2. Described as above. The settings on record: P. falciparum in erythrocytes, SYBR Green DNA, 72 h; series mostly up to 28.7 µM. A digest of the protocol: as §1
Test [20] relates to ICS. Described as above. The settings on record: P. falciparum in erythrocytes, SYBR Green DNA, 72 h; series mostly up to 28.7 µM. A digest of the protocol:
as §1

Molecules are shown by their SMILES. Inconclusive results are not listed. Activity calls are given as the source filed them. Calls come from the whole dose curve; as a rule, active = well fitted curve in the direction sought with a large enough effect; inconclusive = small, poorly fitted or top-dose-only effect, or another doubt; inactive = no such curve, though single readings can be large; an effect the other way counts as inactive or inconclusive.

Chain of ATP-dependent 6-phosphofructokinase (Trypanosoma brucei brucei) (O15648 whole entry, looked up): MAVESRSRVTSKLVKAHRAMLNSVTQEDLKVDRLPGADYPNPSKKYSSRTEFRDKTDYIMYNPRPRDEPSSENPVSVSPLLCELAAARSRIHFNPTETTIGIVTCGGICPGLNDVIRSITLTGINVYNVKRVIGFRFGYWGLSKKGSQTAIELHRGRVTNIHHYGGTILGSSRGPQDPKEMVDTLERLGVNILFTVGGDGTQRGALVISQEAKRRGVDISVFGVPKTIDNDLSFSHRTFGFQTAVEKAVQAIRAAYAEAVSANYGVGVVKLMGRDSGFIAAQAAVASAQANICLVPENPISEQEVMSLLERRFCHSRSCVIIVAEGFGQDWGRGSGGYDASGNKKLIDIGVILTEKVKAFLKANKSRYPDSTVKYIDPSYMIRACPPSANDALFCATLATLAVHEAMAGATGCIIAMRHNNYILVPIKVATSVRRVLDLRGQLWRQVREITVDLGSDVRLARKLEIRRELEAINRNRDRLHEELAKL

With `CC12CCC3C4CCC(=O)C(O)=C4CCC3C1CCC2OC(=O)CCC1CCCC1` (stereo not drawn), the call in test [1] was inactive. Moreover, the Potency entry in [2], in test [3], in test [4], in test [5], in test [6] and in [7] was “inactive” each time. Moreover, the Potency result in test [8], in test [9], in test [10], in test [11], in test [12] and in [13] was “inactive” each time. Also, the Potency result in [14], in test [15], in test [16], in test [17] and in [18] was “inactive” throughout.
For `CN(C)[C@@H](Cc1ccccc1)c1ccccc1`, the compound was called inactive in test [1]. Further, the Potency entry in test [2], in [3], in [4], in [6], in test [7] and in test [8] was “inactive” throughout. Besides, the Potency result in test [9], in test [10], in test [11], in [12], in test [14] and in [15] was “inactive” in each case. Further, the Potency result in test [16], in test [20], in [17] and in test [18] was “inactive” throughout. Further, the figures for the Potency in test [5] and in test [19] were 8.91 µM (active) and 10 µM (active), respectively.
Regarding `COC(=O)C1C(OC(=O)c2ccccc2)CC2CCC1N2C` (stereo not drawn), the Potency entry in [2], in test [3], in test [4], in test [5], in test [6] and in test [7] was “inactive” throughout. The Potency entry in test [8], in test [9], in test [10], in [11], in [12] and in [13] was “inactive” throughout. In addition, the Potency result in test [14], in test [15], in test [16], in [19], in test [20] and in test [17] was “inactive” each time. In addition, the Potency entry in test [18] was “inactive”.
Consider `CC(=O)O[C@H]1C[C@H](O[C@H]2[C@@H](O)CC(O[C@H]3[C@@H](O)C[C@H](O[C@H]4CC[C@@]5(C)[C@H](CC[C@@H]6[C@@H]5CC[C@]5(C)[C@@H](C7=CC(=O)OC7)CC[C@]65O)C4)O[C@@H]3C)O[C@@H]2C)O[C@H](C)[C@H]1O[C@@H]1O[C@H](CO)[C@@H](O)[C@H](O)[C@H]1O` (stereo partly drawn), for which the call in [1] was inactive. Also, the Potency result in [2], in [4], in test [6], in test [7], in test [8] and in test [9] was “inactive” in each case. In addition, the Potency result in test [10], in test [11], in [12], in test [13], in [14] and in test [15] was “inactive” in each case. In addition, the Potency result in [16], in [19], in [20] and in test [18] was “inactive” in each case.
`CC(=O)[C@H]1CC[C@H]2C3CC[C@H]4C[C@H](O)CC[C@]4(C)C3CC[C@]12C` (stereo partly drawn): the compound was called inactive in test [1]. In addition, the Potency result in test [2], in test [3], in [4], in test [5], in test [6] and in test [7] was “inactive” throughout. The Potency result in test [8], in test [9], in test [10], in [11], in test [12] and in test [13] was “inactive” in each case. Also, the Potency result in test [14], in [15], in test [16], in test [19], in [20] and in [17] was “inactive” throughout. Further, the Potency entry in [18] is “inactive”.
